Source: PubChem BioAssay (Tox21)
A number with no mark means an inactive call. Calls of active or inactive are those of the source. Calls follow the shape of the dose curve; as a rule, active = well fitted curve in the direction sought with a large enough effect in the repeat runs; inconclusive = weak or mixed curves; inactive = flat fitted curve, though single readings scatter.
% is scaled to controls: 0 for no effect and ±100 for the full control effect.

Experiment: qHTS assay to test for compound auto fluorescence at 590 nm (red) in HepG2 cell free culture (AID 720684)
Settings: cell-free medium autofluorescence, red 540/590 nm; series mostly up to 91.3 µM
Source text: U.S. Tox21 Program National Center for Advancing Translational Sciences [NCATS] NIH Chemical Genomics Center [NCGC] U.S. Environmental Protection Agency [EPA] National Institutes of Environmental Health Sciences [NIEHS] National Toxicology Program [NTP] U.S. Food and Drug Administration [FDA] Tox21 Assay Overview: Compound auto fluorescence often interferes with screening of the compound library against various biological targets and signaling pathways. Some of these compounds may have fluorophoric properties. Such properties may interfere with the assay outputs resulting in false positives and/or negatives. To decrease such complications and ensure the compound activities are relevant in terms of biological response, the Tox21 10K compound library was screened for auto fluorescence. From the fluorophores used as reporter signals in our screening assays, the auto fluorescence equivalencies of compounds against three fluorophores have been evaluated: Triamterene, Fluorescein and Rose Bengal sodium for blue, green and red fluorescence, respectively. The fluorescence intensities were measured using Excitation/Emission wavelengths at 405/460nm, 485/535nm and 540/590nm for blue, green and red labels, respectively. This assay includes the red fluorescence data.
Tox21 Assay Protocol Summary: 5 uL of culture medium (MEM containing 10% FBS) per well was dispensed into black wall/clear bottom 1536-well plates using a Multidrop Combi Dispenser (ThermoFisher Scientific, Waltham, MA). After 23 nL compound or DMSO vehicle was transferred into assay plate by a pintool work station (Kalypsys, San Diego, CA), fluorescence intensities in the assay plates were measured by an Envision (PerkinElmer, Shelton, CT) plate reader using three labels for measuring blue, green and red fluorescence at […] 460, 535 and 590nm respectively.
For COc1ccc(/C=C/S(=O)(=O)NC(=O)c2ccc(C)cc2Cl)cc1, the outcome was “inactive”. With C1CCN(CN2CCCCC2)CC1 the outcome was “inactive”. For S=c1[nH][nH]c(=S)s1, the outcome was “inactive”. In the case of CCC1=C(C)CN(C(=O)NCCc2ccc(S(=O)(=O)NC(=O)NC3CCC(C)CC3)cc2)C1=O (stereo not given), the outcome is reported as “inactive”. For Cc1ccc(S(=O)(=O)NC(=O)NC2CCCC2)cc1, the outcome was “inactive”. In the case of CCC[Si](OC)(OC)OC, the outcome is reported as “inactive”. With COC=O the fluorescence, % of Rose Bengal was -0.0589% [at 9.17 µM]. With CCC(C)CCCC(C)(C)O (stereo not given) the outcome was “inactive”. In the case of CCCCCCCCCCCCCCCCN, the outcome is reported as “inactive”. With CC(O)C(C)O (stereo not given) the outcome was “inactive”. In the case of O=C(O)CNc1ccccc1, the outcome is reported as “inactive”. With CC(C)C[C@H](NC(=O)[C@H](Cc1ccccc1)NC(=O)c1cnccn1)B(O)O the outcome was “inactive”. For OCC(O)c1ccccc1 (stereo not given), the outcome was “inactive”. For CO[C@@H]1[C@@H](O[C@@H]2O[C@H](C)[C@@H](O[C@H]3C[C@@](C)(O)[C@@H](O)[C@H](C)O3)[C@H](N(C)C)[C@H]2O)[C@@H](CC=O)C[C@@H](C)[C@@H](O[C@@H]2CC[C@H](N(C)C)[C@@H](C)O2)/C=C/C=C/C[C@@H](C)OC(=O)C[C@H]1OC(C)=O, the outcome was “inactive”. For Oc1ccc(CCNCCCCCCNCCc2ccccc2)cc1O, the outcome was “inactive”. With O=C(O)CCc1nc2ccccc2[nH]1 the outcome was “inactive”. With Cc1cccc(C)c1NC(=O)CN1CCCC1 the outcome was “inactive”. With O=C(O)c1cccc(C(=O)O)c1C(=O)O the outcome was “inactive”. For O=C(Cl)c1cc(Cl)cc(Cl)c1, the outcome was “inactive”. With COc1cccc([C@H](O)C2CCN(CCc3ccc(F)cc3)CC2)c1OC the outcome was “inactive”. For COc1ccc(/C=C/c2cc(OC)cc(=O)o2)cc1, the outcome was “inactive”. For CCOCCn1c(N2CCCN(C)CC2)nc2ccccc21, the outcome was “inactive”. In the case of CS(C)=O, the outcome is reported as “inactive”. In the case of FC1(F)C(F)(F)C(F)(F)C2(F)C(F)(C1(F)F)C(F)(F)C(F)(F)C1(F)C(F)(F)C(F)(F)C(F)(F)C(F)(F)C12F (stereo not given), the outcome is reported as “inactive”. For CC(C)=CCCC(C)C=O (stereo not given), the outcome was “inactive”. With CC1(C)CC(O)CC(C)(C)N1[O] the outcome was “inactive”. CC(COc1ccccc1)NC(C)C(O)c1ccc(O)cc1 (stereo not given) showed a fluorescence, % of Rose Bengal of -0.0388% [at 18.6 µM]. In the case of CCc1cnc(C(=O)O)c(C(=O)O)c1, the outcome is reported as “inactive”. With O=Cc1ccc(Cl)c([N+](=O)[O-])c1 the outcome was “inactive”. In the case of O=C(O)COCC(=O)O, the outcome is reported as “inactive”. In the case of COC(=O)Cc1cccc2ccccc12, the outcome is reported as “inactive”. With COc1cc(CNC(=O)CCCC/C=C/C(C)C)ccc1O the outcome was “inactive”. In the case of O=C(O)c1ccc(O)c(O)c1, the outcome is reported as “inactive”. For CCC(=O)O[C@@H]1C[C@H]2CC[C@]1(C)C2(C)C, the outcome was “inactive”. In the case of CC(C)NC(=O)c1ccccc1N, the outcome is reported as “inactive”. With N#Cc1ccc(CC(=O)c2cccc(C(F)(F)F)c2)cc1 the outcome was “inactive”. With CC(=O)S[C@H](C(=O)N[C@H]1Cc2ccccc2[C@H]2CCC[C@@H](C(=O)O)N2C1=O)C(C)C the outcome was “inactive”. Work on CCN(CCCCOC(=O)c1ccc(OC)c(OC)c1)C(C)Cc1ccc(OC)cc1 (stereo not given) yielded a fluorescence, % of Rose Bengal of 0.006% [at 18.6 µM]. In the case of CCOc1ccc(NC(C)=O)cc1N, the outcome is reported as “inactive”. For CC(=O)Nc1cccc(N)c1, the outcome was “inactive”.
